Data taken from ChEMBL document CHEMBL4513216, “Probing the Open Global Health Chemical Diversity Library for Multistage-Active Starting Points for Next-Generation Antimalarials” (ACS Infect Dis, 2020).
In all, about 69,000 compounds went through this assay and about 8,600 (12%) showed an effect of 50% or more. The entries come from a sample that favours strong results as a whole.

Test system: Plasmodium berghei
Test: Screen against P. berghei liver stage (PbLuc), transformed with Luciferase, at 10uM
Format: functional, HepG2
Settings: tested at 10 uM

Structure (SMILES) | INHIBITION
Cn1ccc(C(=O)N2CCCCC23CC(=O)N(Cc2ccccc2)C3)n1 (stereo not drawn) | -52.9%
COc1c(CNC2CCc3ccccc32)c(C(C)C)nn1C (stereo not drawn) | 11.2%
COc1ccc(NC(=O)c2nc3ccccc3n(C)c2=O)c(OC)c1 | 3.19%
O=C(c1ccco1)N1CC(S(=O)(=O)c2ccc(Cl)cc2)C1 | 50.5%
Cc1ccc(OCC(O)CN(C)CC(=O)Nc2cc(C)on2)c(C)c1 (stereo not drawn) | 77.9%
CCOC(=O)[C@H]1CNC[C@@H]1C(F)(F)F | 35.6%
Cc1nc2n(n1)CC(NCc1nc(C)c(C)o1)CC2 (stereo not drawn) | -67.9%
CCC(C)N(CC)C(=O)c1ccc2[nH]nnc2c1 (stereo not drawn) | -29.1%
CC(=O)c1ccc(N2CCCC(CO)(Cc3ccccc3C)C2)nc1 (stereo not drawn) | 75.6%
Cn1cccc1CN1CCC2(CC1)CC(Oc1cccnc1)C2 | 24.6%
NC(=O)C1CCCN1Cc1cccc(NC(=O)c2cc(Cl)cc(Cl)c2)c1 (stereo not drawn) | 68.8%
O=C(NCCc1c[nH]cn1)c1n[nH]c2c1CCC2 | -11.1%
O=C(O)c1ccc(CC2CCN(S(=O)(=O)N3CCOCC3)C2)cc1 (stereo not drawn) | 32.5%
Nc1nccnc1C1CN(C(=O)c2ccc3c(c2)OCO3)CCO1 (stereo not drawn) | 11.1%
Cn1cc(CN2CCC3(CC2)CC(Nc2nccs2)CO3)cn1 (stereo not drawn) | 13.6%
O=C(c1ccccc1)N1C[C@H]2CC[C@@H](C1)N(C(=O)CN1CCOCC1)C2 | 0.897%
COCCN1CCN(CC(C)(O)c2cccc(C(F)(F)F)c2)CC1 (stereo not drawn) | 37.3%
CN(C)c1ncc(-c2cncn2CCc2ccc3c(c2)OCCO3)cn1 | -12.3%
CC[C@H](Cn1ncc2ccccc2c1=O)NC(=O)c1cnc(C)cn1 | 1.62%
Cc1cc(C(=O)N2CCC3(CCNCC3)CC2)c2cccc(C)c2n1 | 18.4%
Cc1nn(C)c(N(C)C)c1CNC1CCc2cc(F)ccc21 (stereo not drawn) | 27.4%
CNC(=O)c1c(C)cccc1NCc1noc(C2CC2)n1 | 74%
Cc1ncnc2c1CCN(Cc1ccc3c(c1)OCO3)CC2 | 41.8%
Cc1ocnc1C(=O)N1CC[C@@]2(O)CCN(C(=O)N3CCCC3)C[C@H]2C1 | 36.5%
O=C(CN1CCSC(c2ccccc2)C1)NCc1ccccn1 (stereo not drawn) | 31.9%
Cc1nnsc1CN(C)Cc1ccc(C(=O)Nc2sccc2C#N)cc1 | 55.4%
O=C(c1ccno1)N1CC[C@@H]2O[C@@H](COCCN3CCCC3)CC[C@@H]21 | 28.4%

Structure (SMILES) | INHIBITION
CN(C)CC(=O)N1Cc2nnn(C)c2C(COCc2ccccn2)C1 (stereo not drawn) | -27.9%
CNc1snc(C)c1C(=O)NC(C)CC(=O)c1cccs1 (stereo not drawn) | 44.6%
CC(C)OCCCNC(=O)C1CC(=O)N(c2n[nH]c3cccc(F)c23)C1 (stereo not drawn) | -10.9%
CCOc1ccc(CN2CCOCC2c2[nH]ncc2C)cc1CO (stereo not drawn) | 29.65%
Cc1noc(C)c1C1CCCN1C(=O)CN1C(=O)OC(C)(C)C1=O (stereo not drawn) | 40.7%
NC(=O)C1(Cc2ccccc2-c2cncnc2)CCCNC1 (stereo not drawn) | 12.915%
COc1c(CNCc2ccc(CS(C)(=O)=O)cc2)c(C)nn1C | 43.2%
O=C(CCN1CCc2ccccc21)N1CC(C(=O)N2CCOCC2)C1 | 25.6%
CC(C(=O)N1CCN(Cc2ccncc2)CC1)n1cncn1 (stereo not drawn) | 4.25%
CC(C)OC(=O)N1C[C@@H]2CC[C@H]1CN(C(=O)c1ccccc1)C2 | -63.6%
Cc1noc(-c2cccnc2N(C)Cc2cscn2)n1 | 68.8%
CC(C)n1ccnc1CN1CCOC(C)(C(=O)N2CCOCC2)C1 (stereo not drawn) | 38.2%
O=C(CCc1ccccc1)NCC(O)c1c(F)cccc1F (stereo not drawn) | 45.7%
COc1ccc(C(C)NCc2nnc(C)s2)cc1F (stereo not drawn) | 39.4%
Cc1cnc(CC2COCCN(C(=O)CN3CCOCC3)C2)cn1 (stereo not drawn) | 16.5%
CN1CCN(CCc2ncnn2-c2ccc3c(c2)OCO3)CC1 | 89.9%
COCCNc1ncc(-c2cccc(OC)c2)c(-c2nccn2C)n1 | 3.48%
O=C(c1cncs1)N1CCCC1c1ccn[nH]1 (stereo not drawn) | -28.6%
CC(C)CC(=O)N1C[C@@H]2CCN(c3ncccn3)C[C@@H]2C1 | 44.1%
O=C(O)[C@@H]1CN(C(=O)c2ccc(F)c(F)c2)C[C@H]1c1cccc(F)c1 | 65.7%
CCOc1ccc(C(=O)CCC(=O)NCCc2nncn2CC)cc1C | 15%
CCC[C@@H]1CN(C(=O)c2cnc3ccccc3c2)C[C@H]1NS(C)(=O)=O | 51.1%
COCC1CN(Cc2ccc(C)s2)Cc2nnn(C)c21 (stereo not drawn) | 21.4%
O=C(Cc1ccccn1)N1CCc2ncnc(NC3CCC3)c2CC1 | 38.5%
Cc1cc(C)n(-c2cncc(N3CCN(C(=O)C(C)C)CC3)n2)n1 | 14%
CCCn1ncc(C(=O)NC2CCN(C3CCOCC3)CC2)c1C | 59.3%
